Potency and activity change, negative = cytotoxicity data for 9 compounds are collected here from PubChem BioAssay (NCATS).

Molecules are shown by their SMILES. Results filed as inconclusive are left out. Unmarked numbers belong to inactive results. Calls of active or inactive are those of the source. Calls follow the shape of the dose curve; as a rule, active = well fitted cell-killing curve with a large enough effect; inconclusive = small, poorly fitted or top-dose-only effect, or effect the other way; inactive = flat fitted curve, though single readings scatter.

Assay in all cases: Primary qHTS to identify gynecologic anti-cancer compounds using libraries of approved drugs and bioactive compounds (AID 1345084); also: nearly all actives have a fitted effect of over 55% in size
For orientation: qHTS replaces the single test concentration by a dilution series.

One assay concerns C33A. Conditions: Gynecologic cancer cell panel viability, ATPlite luminescence, 48 h; series mostly up to 57.5 µM. The gist of the method:
(§1)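 Luminescence from the ATPlite ATP-monitoring reagent indicates viable cell number; lower signal means cytotoxicity. Cells received compound 16 h after seeding and were exposed for 48 h across five concentrations.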

The test system of a further assay is CAOV3. Conditions: Gynecologic cancer cell panel viability, ATPlite luminescence, 48 h; series mostly up to 57.5 µM. The gist of the method:
as §1

The next assay deals with CASKI. Particulars: Gynecologic cancer cell panel viability, ATPlite luminescence, 48 h; series mostly up to 57.5 µM. In outline:
as §1

Another assay deals with Es-2. Particulars: Gynecologic cancer cell panel viability, ATPlite luminescence, 48 h; series mostly up to 57.5 µM. In outline:
as §1
A general note: ATP-based viability assays read luminescence as a measure of living cells.

In the next assay the test system is HeLa. Particulars: Gynecologic cancer cell panel viability, ATPlite luminescence, 48 h; series mostly up to 57.5 µM. The gist of the method: as §1
A further assay relates to Hek293T. Particulars: Gynecologic cancer cell panel viability, ATPlite luminescence, 48 h, control line for the selectivity index; series mostly up to 57.5 µM. The gist of the method: as §1
A further assay deals with JEG-3. Particulars: Gynecologic cancer cell panel viability, ATPlite luminescence, 48 h; series mostly up to 57.5 µM. The gist of the method:
as §1

The test system of another assay is OV90. Particulars: Gynecologic cancer cell panel viability, ATPlite luminescence, 48 h; series mostly up to 57.5 µM. The gist of the method:
as §1

The test system of another assay is PA-1. Particulars: Gynecologic cancer cell panel viability, ATPlite luminescence, 48 h; series mostly up to 57.5 µM. In outline:
as §1

In the next assay the test system is SKOV3. Conditions: Gynecologic cancer cell panel viability, ATPlite luminescence, 48 h; series mostly up to 57.5 µM. In outline:
as §1

A further assay concerns Tov-21-G. Particulars: Gynecologic cancer cell panel viability, ATPlite luminescence, 48 h; series mostly up to 57.5 µM. The gist of the method:
as §1

In another assay the test system is Tov112D. Conditions: Gynecologic cancer cell panel viability, ATPlite luminescence, 48 h; series mostly up to 57.5 µM. In outline:
as §1
% is scaled to controls: 0 for no effect and ±100 for the full control effect; potency is read from the fitted curve at half-maximal effect.

In the case of `O=C(O)/C=C/c1ccc(O)c(O[C@@H]2O[C@H](CO)[C@@H](O)[C@H](O)[C@H]2O)c1`, the Potency result with C33A, in the assay with CAOV3, in the assay with CASKI, in the assay on Es-2, with HeLa and with Hek293T was “inactive” throughout. The Potency result with JEG-3, with OV90, in the assay on PA-1, in the assay with SKOV3, with Tov-21-G and in the assay on Tov112D was “inactive” throughout.

For the compound `C=C1CCC2C(C)(C)C(O)CCC2(C)C1CCC(C)CCO` (stereo not drawn), the Potency entry in the assay on C33A, in the assay with CAOV3, with CASKI, with Es-2, with HeLa and in the assay with Hek293T was “inactive” each time. Besides, the Potency result in the assay on JEG-3, in the assay with OV90, with PA-1, in the assay on SKOV3, with Tov-21-G and in the assay on Tov112D was “inactive” in each case.

Turning to `N#C[C@@H]1C[C@H](F)CN1C(=O)CNC1[C@H]2CN(C(=O)c3ccc(F)cc3)C[C@@H]12` (stereo partly drawn), the Potency entry with C33A, with CAOV3, with CASKI, with Es-2, with HeLa and with Hek293T was “inactive” in each case. In addition, the Potency result in the assay with JEG-3, with OV90, in the assay with PA-1, in the assay on SKOV3, in the assay on Tov-21-G and in the assay with Tov112D was “inactive” each time.

For `CC1(C(=O)O)CCCC2(C)C3=CCC4CC3(CCC12)CC4CO` (stereo not drawn), the Potency entry in the assay on C33A, in the assay with CAOV3, in the assay on CASKI, in the assay with Es-2, in the assay with HeLa and in the assay with Hek293T was “inactive” each time. Besides, the Potency entry with JEG-3, in the assay on OV90, in the assay on PA-1, in the assay on SKOV3, in the assay with Tov-21-G and in the assay on Tov112D was “inactive” in each case.

Regarding `Cc1cc(C)c2c(N)c(C(=O)NCc3ccc(Cl)cc3)sc2n1`, the Potency result with C33A, with CAOV3, in the assay with CASKI, with Es-2, with HeLa and in the assay on Hek293T was “inactive” throughout. Besides, the Potency entry in the assay with JEG-3, in the assay with OV90, in the assay on PA-1, with SKOV3, in the assay on Tov-21-G and in the assay on Tov112D was “inactive” in each case.

For the compound `CC1(C)CC[C@]2(C(=O)O)[C@H](O)C[C@]3(C)C(=CCC4[C@@]5(C)CC[C@H](O[C@@H]6O[C@H](CO[C@@H]7OC[C@H](O)[C@H](O)[C@H]7O[C@@H]7OC[C@@H](O)[C@H](O)[C@H]7O)[C@@H](O)[C@H](O)[C@H]6O[C@@H]6O[C@H](CO)[C@@H](O)[C@H](O)[C@H]6O)C(C)(C)C5CC[C@]43C)[C@@H]2C1` (stereo partly drawn), the activity change, negative = cytotoxicity with C33A is -1.17% [at 11.6 µM]; with CAOV3 it was -15.5% [at 11.6 µM]; in the assay with CASKI it was 15.8% [at 11.6 µM]; in the assay on Es-2, -1.47% [at 11.6 µM]; in the assay on HeLa, 4.13% [at 11.6 µM]; in the assay with Hek293T, 5.35% [at 11.6 µM]. Moreover, the activity change, negative = cytotoxicity is 8.72% [at 11.6 µM] with JEG-3; 15.1% [at 11.6 µM] in the assay with OV90; -2.35% [at 11.6 µM] in the assay with PA-1; 21.8% [at 11.6 µM] in the assay on SKOV3; -13.8% [at 11.6 µM] in the assay with Tov-21-G; 1.64% [at 11.6 µM] in the assay on Tov112D.

In the case of `CC1OC(O[C@H]2CC[C@@]3(C)C(CC[C@]4(C)C3CC=C3C5CC(C)(C)CC[C@]5(C(=O)OC5OC(CO)C(OC6OC(COC7OCC(O)C(O)C7O)C(O)C(O)C6O)C(O)C5O)CC[C@]34C)C2(C)C)C(O)C(O)C1OC1OCC(OC2OCC(O)C(O)C2O)C(O)C1O` (stereo partly drawn), the activity change, negative = cytotoxicity in the assay with C33A was 24.4% [at 6.55 µM]; with CAOV3, 3.53% [at 6.55 µM]; in the assay on CASKI, -2% [at 6.55 µM]; in the assay with Es-2 it was 0.974% [at 6.55 µM]; with HeLa, -5.59% [at 6.55 µM]; in the assay on Hek293T, 2.21% [at 6.55 µM]. Also, the activity change, negative = cytotoxicity with JEG-3 is 7.58% [at 6.55 µM]; with OV90, 5.67% [at 6.55 µM]; in the assay on PA-1, -4.41% [at 6.55 µM]; in the assay on SKOV3, 5.68% [at 6.55 µM]; with Tov-21-G, -0.908% [at 6.55 µM]; in the assay on Tov112D, -13.2% [at 6.55 µM].

Regarding `C/C=C(/COC(=O)/C(C)=C/C)C(=O)OC(CC)c1ccc(OC)c(OC)c1` (stereo not drawn), the Potency result in the assay with C33A, with CAOV3, in the assay on CASKI, in the assay on Es-2, with HeLa and in the assay with Hek293T was “inactive” in each case. Further, the Potency result with JEG-3, with OV90, in the assay on PA-1, in the assay with SKOV3, in the assay with Tov-21-G and in the assay with Tov112D was “inactive” throughout.

In the case of `Cc1cc(C)cc(C(=O)NOCCCCCC(=O)NO)c1`, the Potency with C33A was 3.98 µM (active); in the assay with CAOV3, 8.91 µM (active); with CASKI, 7.08 µM (active); in the assay on Es-2, 3.16 µM (active); with HeLa it was 3.16 µM (active); in the assay with Hek293T, 3.55 µM (active). Also, the Potency in the assay with JEG-3 was 3.16 µM (active); in the assay with OV90 it was 3.98 µM (active); in the assay with PA-1, 0.891 µM (active); in the assay on SKOV3, 3.16 µM (active); with Tov-21-G, 8.91 µM (active); in the assay on Tov112D, 3.55 µM (active).
